From PubChem BioAssay (NCI)
“And” between values parts separate entries of the source, which are not always exact repeats. Equal entries are not always repeated. About 83,000 compounds went through this panel and 20% of them were active in at least one assay; those are over-represented in the sample as a whole.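 In brief: 96-well plates, 48 h treatment, single concentration, percent growth endpoint.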 A number with no mark means an inactive call. The source made the active and inactive calls. Rule for the calls: active = growth percent below 10; inactive = the rest.

What was measured:
Assay in all cases: NCI-60 one-dose screen, 48 h (100 = growth as untreated, 0 = no growth, -100 = all killed)
Settings in all cases: 10 µM unless noted
[1] = tested on: HCT-15 colon
[2] = tested on: HT29 colon
[3] = tested on: SNB-19 CNS
[4] = tested on: U251 CNS
[5] = tested on: SK-MEL-5 melanoma
[6] = tested on: UACC-62 melanoma
[7] = tested on: LOX IMVI melanoma
[8] = tested on: SK-MEL-28 melanoma
[9] = tested on: SNB-75 CNS
[10] = tested on: PC-3 prostate

Row | Structure (SMILES) | growth [1] | growth [2] | growth [3] | growth [4] | growth [5] | growth [6] | growth [7] | growth [8] | growth [9] | growth [10]
1 | CCN(CC)C(=S)SCCO | 107% | 99.8% | 104% | 98.2% | 99.7% | 107% | 97% | 112% |  | 
2 | c1ccc2c[n+](Cc3ccc4ccccc4n3)ccc2c1 | 106% |  | 71.2% | 55.4% | 15.1% | 90% | 88.8% | 87.6% | 79.7% | 50.9%
3 | O=C(NC(CSSCC(NC(=O)OCc1ccccc1)C(=O)O)C(=O)O)OCc1ccccc1 (stereo unspecified) | 90.9% and 98.4% |  | 93.2% and 104% | 84.2% and 97.5% | 90% and 102% | 91.5% and 102% | 103% and 95% | 96.6% and 104% |  | 90.5% and 73.1%
4 | O=[N+]([O-])c1ccc(N2CCN=N2)cc1 | 80% |  | 94.7% | 88.1% | 93.3% | 68.7% | 73.3% | 93.7% | 89.2% | 73.8%
5 | Cc1ccc([N+](=O)[O-])cc1Br | 101% | 70.7% | 97.9% | 96.4% | 99.8% | 95.8% | 105% | 104% |  | 
6 | O=[N+]([O-])c1ccc(NC(c2ccccc2)c2ccc3cccnc3c2O)cc1 (stereo unspecified) | 32.5% |  | 21.2% | 12.3% | -1.02% (active) | -4.08% (active) | 9.64% (active) | 27.7% | 47.3% | 
7 | O=C1C=CC(n2cc(F)c(=O)[nH]c2=O)O1 (stereo unspecified) | 57.8% | 39.4% | 79% | 82.2% | 60.4% | 44.5% | 54.8% | 75.1% |  | 
8 | ON=C(C1CCCCC1)C1CCCCC1 | 106% | 103% | 100% | 98.1% | 108% | 91.8% | 95.6% | 102% |  | 98.1%
9 | CCNCc1ccccc1 | 112% |  | 109% | 101% | 108% | 100% | 97.8% | 96.9% | 102% | 103%
10 | CN(C=O)c1ccccc1 | 95.1% |  | 102% | 93.5% | 94.5% | 88.7% | 89.5% | 109% |  | 88.4%
11 | OCCS | 104% |  | 108% | 95.3% | 100% | 103% | 96.2% | 109% | 91.1% | 99.8%
12 | N#CC1c2ccccc2C=CN1C(=O)c1ccccc1 (stereo unspecified) | 111% and 104% |  | 103% and 109% | 101% and 97.5% | 97.1% and 107% | 97.4% and 83.7% | 102% and 94.8% | 103% and 122% | 92.1% and 98% | 92.4% and 146%
13 | CNc1ccc(Cl)cc1S(=O)(=O)c1ccccc1[N+](=O)[O-] | 105% and 91.3% |  | 110% and 104% | 84.3% and 86.7% | 34.4% and 95.6% | 60.9% and 69.8% | 77.5% and 81.4% | 96.2% | 73.4% and 11.4% | 91.9% and 96.2%
14 | COc1ccc(CCNC(=S)NN)cc1OC | 123% | 104% | 127% | 105% | 103% | 115% | 103% | 114% |  | 101%
15 | Clc1ccc2c(c1)N(C1CCCN(Cc3ccccc3)C1)c1ccccc1S2 (stereo unspecified) | 26.6% |  | 41.6% | 17.4% | 23.3% | 44% | 57% | 56.9% | 27.6% | 
16 | COc1ccc(/C=N/Nc2nc3ccccc3s2)cc1 | 90.4% |  | 99% | 85.9% | 91.6% | 83% | 95.4% | 99.2% | 80.5% | 81.2%
17 | O=C1c2ccccc2C(c2ccccc2)C1c1ccccc1 (stereo unspecified) | 71.8% |  | 91.9% | 101% | 87.5% | 67.8% | 88.5% | 111% | 63.5% | 80.7%
18 | CC(C)(C)OC(=O)c1ccc(NCc2cc(O)ccc2O)cc1 | -30.1% (active) | 73.5% | 62.6% | 20.5% | 52.4% | 8.79% (active) | 24.3% | 8.43% (active) |  | 12.5%
19 | O=C(O)C#Cc1ccc(Cl)cc1 | 103% |  | 99.8% | 93.8% | 96.1% | 95.7% | 91.5% | 107% | 85.6% | 92%
20 | N#Cc1c(N)nc2c(c(-c3ccc(Cl)cc3)nn2-c2ccccc2)c1C#N | 98.6% [100 µM] |  | 99.6% [100 µM] | 92.8% [100 µM] | 103% [100 µM] | 97.9% [100 µM] | 96.6% [100 µM] | 114% [100 µM] | 104% [100 µM] | 98.6% [100 µM]
21 | NCCCCCC(=O)O | 103% [middle of 4 runs] |  | 103% [middle of 4 runs] | 107% and 104% and 91.4% | 108% and 109% and 110% | 112% [middle of 4 runs] | 100% [middle of 4 runs] | 112% and 109% and 119% | 93.6% [middle of 4 runs] | 106% [middle of 4 runs]
22 | Nc1[nH][nH]c(=O)c1N=Nc1ccccc1 | 96.3% and 106% | 107% and 88.8% | 99.5% and 112% | 109% and 105% | 104% and 99.5% | 96.3% and 109% | 105% and 100% | 111% and 118% |  | 
23 | COc1ccc(CCl)c(C)c1OC | 106% |  | 107% | 97.6% | 90.8% | 99.5% | 94.3% | 109% | 104% | 94.2%
24 | COc1ccc(-n2[nH]c3c(cnc4ccccc43)c2=O)cc1 | 96.1% and 91.4% | 95.1% and 93.4% | 103% | 107% | 100% and 98.7% | 95.9% and 87.9% | 88% and 105% | 108% and 100% |  | 91.3% and 97.4%
25 | O=C1Cc2ccccc2C(=O)N1 | 99.2% |  | 106% | 86.1% | 106% | 92.2% | 42.1% | 106% | 96.1% | 
